# CBFb RUNX1 block – blocks binding between human CBF-beta and RUNX1. Q01196+Q13951. AlphaScreen CBFb-His/RUNX1-biotin binding, biochemical. Potency, µM (highest dose often 59.8 µM), for inactives: at the top dose activity, negative = inhibition, hits mostly inhibitors. 230,000 tested, under 10 active. AID 1477; further: % of control where 0% means no effect
#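 Interaction loss through any mechanism counts as activity. Pre-formed complex of His-CBF-beta and biotin-RUNX1 (30 nM apiece) is incubated with compound 15 min, then with 50 ng nickel and 50 ng streptavidin beads for 90 min before AlphaScreen detection.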
# HTT ATP protect – Huntington cell model cytoprotection by ATP luminescence. PC12 HTT-Q103 induced, cytoprotection, ATP luminescence, 40 h. Potency, µM (top dose mostly 56.4 µM), for the others: cytoprotection (ATP increase), actives largely listed as activators. 230,000 compounds, 0.14% hits; further: potency means the concentration at half of the fitted maximal effect; % of control where 0% means no effect; nearly all actives have a fitted effect of over 45% in size
#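 Rat PC12, Q103 Htt exon1-GFP fusion, ecdysone promoter; tebufenozide inducer 100 nM final; compound titration; qHTS, 1500 cells/well; ATPlite luminescent read.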
# KDM4E inh – blocks human JMJD2E demethylase activity; B2RXH2; JMJD2E catalytic domain, FDH-coupled NADH fluorescence (FDH is formaldehyde dehydrogenase); Potency, µM (highest dose often 57.1 µM), for inactives: at the top dose activity change, negative = inhibition, actives largely listed as inhibitors; 230,000 compounds, 1.6% hits; active means well fitted inhibition curve with a large enough effect, not every such curve was filed as active; inconclusive means small, poorly fitted or top-dose-only effect, or another doubt; inactive means no such curve, though single readings can be large or run the other way;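 further: potency means the concentration at half of the fitted maximal effect; 0% = wells with enzyme and -100% = buffer wells without enzyme; nearly all actives have a fitted effect of over 50% in size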
# HPGD block – blocks human HPGD enzyme activity. P15428. purified HPGD, NADH fluorescence kinetic, PGE2 substrate. Potency, µM, for inactives: top-dose activity change, negative = inhibition, actives largely listed as inhibitors. 150,000 compounds, 4.3% hits; active means well fitted inhibition curve with a large enough effect, not every such curve was filed as active; inconclusive means small, poorly fitted or top-dose-only effect, or another doubt; inactive means no such curve, though single readings can be large or run the other way; further: potency means the concentration at half of the fitted maximal effect; on the % scale 0 is the no-effect control and ±100 the full control effect
#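 20 nM HPGD preincubated 15 min at room temperature with compound in 50 mM Tris-HCl pH 8, 0.01% Tween 20. Started with 1 mM NAD+ and 30 uM prostaglandin E2; NADH fluorescence (360/450 nm) read 5 times over 30-s intervals, last minus first.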
# ALDH1A1 inh – ALDH1A1 (human) enzyme inhibition; P00352; Purified ALDH1A1, NADH fluorescence, propionaldehyde substrate; Potency, µM (titrated, usually from 75.3 µM), without a hit: at the highest dose activity, negative = inhibition, actives largely listed as inhibitors; 220,000 compounds, 7.3% hits; AID 1030; active means well fitted inhibition curve with a large enough effect, not every such curve was filed as active; inconclusive means small, poorly fitted or top-dose-only effect, or another doubt; inactive means no such curve, though single readings can be large or run the other way;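 further: potency means the concentration at half of the fitted maximal effect; plate controls were no enzyme wells and a reference inhibitor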
# Target sequence (P00352 whole entry, looked up): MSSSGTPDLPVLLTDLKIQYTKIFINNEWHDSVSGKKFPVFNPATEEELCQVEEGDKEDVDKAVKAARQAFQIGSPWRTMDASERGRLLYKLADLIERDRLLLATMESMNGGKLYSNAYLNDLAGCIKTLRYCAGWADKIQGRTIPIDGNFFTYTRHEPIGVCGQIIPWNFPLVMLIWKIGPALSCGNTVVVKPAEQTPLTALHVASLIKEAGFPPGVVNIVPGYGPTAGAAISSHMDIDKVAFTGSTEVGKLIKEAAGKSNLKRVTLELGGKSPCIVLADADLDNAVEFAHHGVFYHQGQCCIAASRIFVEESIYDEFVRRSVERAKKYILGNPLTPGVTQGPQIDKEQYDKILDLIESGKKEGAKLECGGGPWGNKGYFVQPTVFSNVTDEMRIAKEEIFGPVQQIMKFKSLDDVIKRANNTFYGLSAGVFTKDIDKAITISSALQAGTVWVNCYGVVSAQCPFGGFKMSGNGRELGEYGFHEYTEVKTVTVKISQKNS
# HttQ103 aggreg – mutant huntingtin aggregation inhibition. PC12 HttQ103-GFP aggregates, Acumen cytometry, 40 h. Potency, µM (highest dose often 46.1 µM), without a hit: at the top dose activity change, negative = inhibition, most hits filed as inhibitors. 220,000 compounds, 1.1% hits. AID 1688; further: potency means the concentration at half of the fitted maximal effect; on the % scale 0 is the no-effect control and ±100 the full control effect; nearly all actives have a fitted effect of over 60% in size
#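 Aggregates are detected as GFP objects 1–25 µm with signal 6 STDEV over background in lysates of induced PC12 cells. These carry Huntingtin exon 1 with 103 glutamines fused to GFP under an ecdysone promoter; compounds titrated.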
# The depositor's hits bear a star; ? = inconclusive; . = no result shown; [ ] = another dose, or the depositor's remark. Hits are enriched below; roughly 9.8% of the tested compounds scored in any of these assays. Unless noted, the call rests on the fitted dose curve; in most records, active means well fitted curve in the direction sought with a large enough effect; inconclusive means small, poorly fitted or top-dose-only effect, or another doubt; inactive means no such curve, though single readings can be large; an effect the other way counts as inactive or inconclusive.
SMILES,CBFb RUNX1 block,HTT ATP protect,KDM4E inh,HPGD block,ALDH1A1 inh,HttQ103 aggreg
O=C(Nc1cccc(F)c1)N1CC[C@@]2(CCCN(C(=O)c3cccc(F)c3)C2)C1,.,-32%,.,-4%,8%,.
CN1C2CCC1/C(=C/c1cccn1C)C(=O)/C2=C\c1cccn1C,-15%,.,-3%,28µM*,4%,1%
CCN(CC)c1ccc2cc(-c3nnc(-c4ccncc4)o3)c(=O)oc2c1,9%,-2%[10 µM],?,?,?,2.5µM*
CS(=O)(=O)N(CC(=O)Nc1cccc([N+](=O)[O-])c1)c1cccc(F)c1,-12%,-5%[10 µM],-1%,.,3%,-6%[9.22 µM]
C=CCN1CCc2c(cc(O)c(O)c2Cl)C(c2ccccc2)C1 (centres undefined),-4%,-80%,13µM*,2%,-3%,3%[9.22 µM]
O=C(O)CNC(=O)/C(=C/c1ccco1)NC(=O)/C=C/c1ccccc1,-14%,-11%[10 µM],-3%,-16%,16%,11%
CC[n+]1ccc(C)c2cc(P(=O)(c3ccccc3)c3ccccc3)ccc21,?,-28%,25µM*,.,-3%,-7%
CCOC(=O)c1c(N)sc(N)c1C(=O)OCC,9%,.,-6%,8.9µM*,1.8µM*,20%
COc1cccc2sc(N3CCN(c4nc5ccccc5s4)CC3)nc12,-6%,-29%[0.074 µM],4%,.,14µM*,23%
O=C(N/N=C/c1ccc2cccnc2c1)c1ccco1,-2%,-148%,-3%,.,?,-5%
NC(N)=N/N=C/c1cccc([N+](=O)[O-])c1O,-2%,-17%,1%,.,-1%,10%
COCCn1c(SCc2nc3ccccc3c(=O)[nH]2)nnc1-c1ccncc1,7%,-18%[10 µM],-1%,-14%,2%,-1%
Nc1nnc(CSCc2ccc(F)cc2)s1,5%,-10%[10 µM],-7%,22µM*,10µM*,-2%
O=C(c1ccco1)c1nnn(Cc2ccccc2)c1-c1ccccc1,8%,1%,4%,-11%,11µM*,-22%
CC(C)(C)C1CCc2onc(C(=O)Nc3cccnc3)c2C1 (centres undefined),0%,-4%,4%,-2%,-1%,-26%
CCOC(=O)C1(C)/C(=N/Nc2ccccc2Cl)C(=O)C(=O)N1c1ccccc1 (centres undefined),-10%,31%,-22%,40µM*,0.22µM*,?
C/C(CCN1CCCCc2nc(C)c(C)cc21)=N\O[C@@H](C)c1cc(-c2c(C)cc(C)cc2C)no1,16%[13.1 µM],-1%[10 µM],.,.,2%[13.5 µM],.
CCN1CCN(C(=S)NCC(C)C)CC1,-1%,29%[10 µM],?,-4%,-4%,-4%
CN(C)C(=O)c1c(NC(=O)c2ccco2)sc2c1CCCCC2,3%,-13%[10 µM],0%,-16%,?,-7%
CC1CCN(C(=O)CSc2nc3cccnc3n2C)CC1,2%,-35%,3%,-27%,-9%,-17%
CCOC(=O)C1CCCN(S(=O)(=O)c2ccccc2)C1 (centres undefined),2%,-8%,3%,0%,-7%,4%
CC(C)=CCCC1(C)C=Cc2c(c(C)cc3c2[nH]c2ccccc23)O1 (centres undefined),10%,-98%,4%,-8%,10%,.
N=c1c[n+](N2CCOCC2)[n-]o1,21%,7%[1.9 µM],-7%,-24%,?,2%
Cc1ccccc1-n1nnnc1SCC(C)C,30%,6%,-2%,.,1.1µM*,3%
COc1ccc(C(=O)NC(=S)Nc2ccc(S(N)(=O)=O)cc2)cc1,?,19%[10 µM],-1%,.,29%,-11%[9.22 µM]
SMILES,CBFb RUNX1 block,HTT ATP protect,KDM4E inh,HPGD block,ALDH1A1 inh,HttQ103 aggreg
COC[C@@H](O)[C@@H](OC)[C@H](OC)[C@H](Cc1c(OC)cc(OC)cc1OC)OC,-10%,21%,-1%,-6%,-3%,.
Cc1ccc(NCC(=O)c2ccc([N+](=O)[O-])cc2)cc1,-16%,13%,-25%,.,7.9µM*,-14%
COc1ccc(C(=O)NC(=S)NNC(=O)CNC(=O)C2CCCCC2)cc1,7%,-26%,7%,.,22µM*,8%
O=[N+]([O-])c1ccccc1/C=C/C=N/n1c(-c2ccccc2F)n[nH]c1=S,2%,15%[10 µM],-21%,.,.,2%[9.22 µM]
O=C(NCC1CCCO1)c1ccc(N2CCCCC2)nc1 (centres undefined),8%,8%[10 µM],-9%,14µM*,?,13%
CC(C)(C)c1ccc2c(c1)N(CC(=O)O)C(=O)CO2,2%,-12%,6%,-4%,3.2µM*,2%
COc1ccc(C)cc1NC(=O)COC(=O)C1CC1,1%,11%,10%,-2%,2%,28%
O=C(NN=C1CCCC1)c1sc2ccccc2c1Cl,-8%,-52%,28%,.,16µM*,-25%
O=C(Nc1ccc2ccccc2c1)c1ccc(Cl)cc1Cl,1%,-40%[10 µM],?,.,.,-13%[9.22 µM]
COc1ccc(C(C#N)C2(C)OCCO2)cc1OC (centres undefined),6%,1%,5%,-9%,11µM*,2.5µM*
CN1CCc2cc(O)c(O)cc2[C@H](c2ccccc2)C1,.,-7%[1.9 µM],.,.,.,.
CCN(CC)c1nc(-c2ccccc2)ncc1S(=O)(=O)c1ccc(C)cc1,?,6%[10 µM],-11%,.,?,-3%[9.22 µM]
Cc1cc(C=O)c(C)n1-c1sc2c(c1C(=O)O)CCCC2,-13%,20%[10 µM],2%,0%,4%,-17%
Cc1c(-n2cc(C(=O)c3cc(F)ccc3O)cc(C#N)c2=O)c(=O)n(-c2ccccc2)n1C,1%,-15%,-1%,.,-4%,9%
O=C(CSCc1ccc([N+](=O)[O-])cc1)Nc1ccccc1C(=O)O,13%,-1%,12%,.,-4%,9%
N#C/C(=C/c1ccc(N2CCCCCC2)o1)c1cccc(F)c1,10%,?,0%,25µM*,2µM*,?
CCOC(=O)CCCNC(=O)N1CCc2nc(-c3ccc(OC)cc3C)c3c(c2C1)CO[C@@H](c1ccccc1)C3,-6%[13.1 µM],-12%[10 µM],-6%[11.4 µM],-4%,?,.
C/C(=C(\C#N)C(=O)NC1CCCCC1)N(C)C,7%,-9%,4%,16µM*,-8%,1%
CC(=O)Nc1ccc(NC(=O)CSc2nnc(CNc3ccc(F)cc3)n2CC2CCCO2)cc1 (centres undefined),5%,30%[10 µM],11%,.,-9%,9%
Cc1cc(C(=O)Nc2nc3c(s2)CCCC3)no1,1%,-65%[10 µM],0%,-18%,11µM*,10%
